# Measured values: PubChem BioAssay AID602283 (Johns Hopkins Ion Channel Center, 2012)
# About 940 (85%) of roughly 1,100 compounds were called active. So high a share suggests a set chosen from earlier hits. A selection follows. A number with no mark means an inactive call.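 How the source made its calls: active means inhibition exceeding 3 SD of buffer-only control wells (cut at about 26% in these data); inactive means the rest.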
# Test: carbachol calcium response changes in non-induced cells, primary screen, counter-screen for RGS4 activator project, cell-based, HEK293 M3R, non-induced RGS4, Fluo-4 calcium (AID 602283);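 further: percent drop in integrated peak-minus-baseline over baseline Fluo4 ratio after carbachol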
# Conditions: HEK293 M3R non-induced RGS4, Fluo4 calcium flux, at 10 µM, active compounds read high, after carbachol challenge at its EC90
row,Compound,inhibition
1,Cc1ccc(OCCCCN2CCCCC2)c(Br)c1,"0% [the number is a placeholder, only the call stands]"
2,CN(C)c1ccc(/C=C2\NC(=S)N(Cc3ccccc3)C2=O)cc1,62.8% (active)
3,Cc1ccnc(SCCn2c(N(C)Cc3ccccc3)nc3c2c(=O)n(C)c(=O)n3C)n1,28.3% (active)
4,Oc1ccccc1N1CCN(c2ncnc3sc(-c4ccccc4)cc23)CC1,26.3% (active)
5,Cc1cc2oc3ccc(NCCC4CCCN4C)cc3c(=O)c2cc1C (stereo not given),87.8% (active)
6,COc1ccccc1C(CNC(=O)c1cccc(NS(=O)(=O)c2ccc(Br)cc2)c1)N(C)C (stereo not given),51.3% (active)
7,CCCN(CCc1ccccc1)C1CCc2c(O)cccc2C1 (stereo not given),34.8% (active)
8,CN(C)S(=O)(=O)N1CCC(Oc2cccc(C(=O)NCCCC3CCCC3)c2)CC1,61.8% (active)
9,Cc1nc(N2CCN(c3ccccn3)CC2)c2c(C)c(C(=O)Nc3ccc(F)cc3)sc2n1,72.8% (active)
10,O=C(c1cccs1)C1C(c2ccc(Br)cc2)NC(=S)NC1(O)C(F)(F)F (stereo not given),90.8% (active)
11,COc1ccc(CN(C)C(=O)c2cc(-c3ccc(C)cc3C)nc3ccccc23)c(OC)c1OC,51.3% (active)
12,COc1ccc(C(=O)Nc2nc(-c3ccc(S(=O)(=O)N4CCOCC4)cc3)cs2)cc1,36.3% (active)
13,CCc1c(C)sc(NC(=O)c2ccc(Br)o2)c1C(=O)OC,"0% [the number is a placeholder, only the call stands]"
14,OCCC1CN(Cc2ccc3nsnc3c2)CCN1C1CCCC1 (stereo not given),43.8% (active)
15,Cc1cccc(-c2nc3ccc(C(=O)NCCN4CCN(C)CC4)cc3nc2-c2cccc(C)c2)c1,93.8% (active)
16,CCCCCC(O)(CCN1CCCCC1)c1ccccc1 (stereo not given),95.3% (active)
17,OC(CN=c1sc2ccccc2n1CC(O)COc1ccccc1)COc1ccccc1 (stereo not given),92.8% (active)
18,COc1cccc(CNC(=O)CCC2CCCN(Cc3ccc(OC(F)F)cc3)C2)c1 (stereo not given),83.8% (active)
19,O=C(CN1CCCCCC1)Nc1ccc(S(=O)(=O)N2CCCCC2)cc1,83.8% (active)
20,CCC1C=C(c2ccccc2)C=CN=C1N(CC)CC (stereo not given),83.8% (active)
21,CCOC(=O)C1=C(NC(=S)NC(=O)c2ccccc2)c2ccccc2CC1(C)C,61.3% (active)
22,O=C(Cn1c(N2CCN(C/C=C/c3ccccc3)CC2)nc2ccccc21)c1ccccc1,91.8% (active)
23,COc1ccc(C(=O)NC2CCCc3c2cnn3-c2cccc(C)c2C)c(OC)n1 (stereo not given),64.8% (active)
24,O=S(=O)(c1ccc(Br)cc1)n1ccc2ccccc21,36.8% (active)
25,COc1ccc(CN2CCCC(C(=O)c3ccc(Cl)cc3)C2)cc1Cn1cncn1 (stereo not given),68.8% (active)

row,Compound,inhibition
1,Cc1ccc(C)c(N2CCN(C(=O)CCCn3c(=O)c4cccn4c4cccnc43)CC2)c1,55.3% (active)
2,COc1cccc(/C=N/Nc2cc(C)nc(-c3ccccc3O)n2)c1O,85.8% (active)
3,COc1cc(/C=C(\C#N)c2nc3ccccc3[nH]2)ccc1O,61.3% (active)
4,Cc1ccccc1C(OCCN(C)C)C1CCCCC1 (stereo not given),95.3% (active)
5,CN1CCN(C(=O)N2c3ccccc3CCc3ccccc32)CC1,57.3% (active)
6,Cc1ccc(SCC(=O)c2cc(C)c(OC(=S)N(C)C)c(C)c2)cc1,42.8% (active)
7,Cc1cccc(-c2nc(Nc3ccc(O)cc3)c3ccccc3n2)c1,35.3% (active)
8,Cc1ccc(N2C(=O)CC(Nc3cccc4ccccc34)C2=O)cc1 (stereo not given),"0% [the number is a placeholder, only the call stands]"
9,Cc1ccc(C)c(N2CCN(C(=O)CCCCCn3c(=S)[nH]c4ccc(N5CCOCC5)cc4c3=O)CC2)c1,52.8% (active)
10,N=c1c2c3c(sc2nc2n1CCCCC2)CCCC3,55.8% (active)
11,CCOC(=O)c1c(NC(=O)NC(C)(C)C)sc2c1CCN(C)C2,"0% [the number is a placeholder, only the call stands]"
12,COC(=O)c1ccc(CN2CCC(CO)(Cc3ccc(OC)cc3)CC2)cc1,70.8% (active)
13,CCOc1ccc(C(CC(=O)O)NC(=O)COc2ccccc2)cc1 (stereo not given),"0% [the number is a placeholder, only the call stands]"
14,COc1ccc(-c2cc(C(=O)N(C)Cc3ccccc3)c3ccccc3n2)cc1,72.3% (active)
15,Cc1oc2c(F)c(F)c(F)c(F)c2c1S(=O)(=O)Nc1cccc(C(F)(F)F)c1,88.8% (active)
16,S=c1[nH]nc(-c2ccc(Cl)cc2)n1CC1CCCO1 (stereo not given),"0% [the number is a placeholder, only the call stands]"
17,CN(C)CCOc1ccc(Cl)cc1C(C)(C)C,47.8% (active)
18,Cc1nn(C)cc1N1C(=O)c2cccc3c(N)ccc(c23)C1=O,101% (active)
19,COc1ccc(/C=C(\C#N)c2c[nH]c3ccccc23)cc1,70.8% (active)
20,CCc1ccccc1NC(=O)[C@@H]1CCC(=O)N1C1OC(=O)c2c1ccc(OC)c2OC (stereo not given in full),"0% [the number is a placeholder, only the call stands]"
21,C#CC(CCN1CCCCC1)(OC)c1ccccc1 (stereo not given),63.8% (active)
22,COc1cccc(-c2cc3nc4c(c(N5CCC6(CC5)OCCO6)n3n2)CCCC4)c1,31.8% (active)
23,CC(C)C(c1nnnn1CCc1ccccc1)N1CCN(C(=O)c2ccco2)CC1 (stereo not given),25.8% (active)
24,Cc1ccc(OS(=O)(=O)c2ccc(-c3csc(C)n3)s2)c(C)c1,33.8% (active)
25,CCC1CCCCN1CCCNC(=O)c1cc2c(Cl)nc3ccccc3c2s1 (stereo not given),71.8% (active)
